Compound activity: PubChem BioAssay, National Center for Advancing Translational Sciences (NCATS)
This is a sample that favours compounds with a hit; in the whole collection about 0.95% have one here.
A647 autofl = compound autofluorescence in A647 spectral region; 59,000 tested, under 10 active; Compound fluorescence, A647 channel (570/671 nm), Tris buffer; AID 592; max dye-equivalent concentration, M
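Buffer was dispensed, compounds and Alexa 647 standards were pin-transferred, and plates sat 15 min at room temperature. Intensity at 570/671 nm was then converted to dye-equivalent concentration using the plate's A647 standard curve.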
A488 fluor = compound fluoresces in the A488 spectral region | compound autofluorescence, A488 spectral region, dye equivalency; Compound Type: qHTS ECL - MLSMR | max dye equivalency, M | hit rate 0.1% among 59,000 | AID 591
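Compound autofluorescence was read in 100 mM Tris pH 8.0 after 15 min at room temperature, ex 480 nm/em 540 nm. Intensities were converted to A488 dye-equivalent concentration using an on-plate six-point A488 standard curve.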
Fluorescein autfl = compound autofluorescence in fluorescein spectral region; Compound autofluorescence, 480/540 nm, fluorescein-equivalent; hits give high values; max fluorescein-equivalent concentration, M; hit rate 0.91% among 59,000; AID 593; in the data active = max fluorescein-equivalent concentration above about 10 nM; inconclusive = between about 1.1 nM and that limit
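Normalized response (dye-equivalent concentration) derives from comparing each well's 540 nm emission, under 480 nm excitation, with plate-resident fluorescein standards. Compounds were held in 100 mM Tris, pH 8.0, for 15 min at room temperature.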
Texas Red fluor = compound fluoresces in the Texas Red spectral region. Compound fluorescence, Texas Red channel, 547/618 nm; hits give high values. max dye-equivalent concentration, M. hit rate 0.06% among 59,000. AID 587; in the data active = max dye-equivalent concentration above about 10 nM; inconclusive = between about 1.1 nM and that limit
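Spectral interference profiling: each compound concentration's relative fluorescence, read with a 547 nm excitation and 618 nm emission filter pair, was normalized to a per-plate Texas Red standard curve.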
Resorufin autofl = resorufin region autofluorescence; Compound fluorescence, resorufin region 547/598 nm, buffer; hits give high values; max dye-equivalent concentration, M; hit rate 0.04% among 59,000; AID 588
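Dye-equivalent concentration values derive from comparing each well's 547/598 nm fluorescence against resorufin standards included on every plate. Incubation was 15 min at room temperature in 100 mM Tris, pH 8.0.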
Rhodamine fluor = compound fluoresces in the rhodamine spectral region; Rhodamine-region fluorescence, 547/598 nm, Tris buffer; hits give high values; max dye-equivalent concentration, M; hit rate 0.05% among 59,000; AID 594; in the data active = max dye-equivalent concentration above about 11 nM; inconclusive = between about 1.1 nM and that limit
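Intensities are converted to rhodamine-equivalent concentration using a six-point rhodamine standard on each plate. Compounds sit 15 min at room temperature in 100 mM Tris buffer, pH 8.0; read uses the 547/598 nm excitation/emission pair.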
A number is an active result; - = inactive; ? = inconclusive. Unless noted, no rule for the calls is given here.

SMILES	A647 autofl	A488 fluor	Fluorescein autfl	Texas Red fluor	Resorufin autofl	Rhodamine fluor
CN(C)c1ccc(/C=c2\sc3n(c2=O)CCCN=3)cc1	-	-	1.45e-08M	-	-	-
CC1CN(c2nc3ccccc3nc2C(C#N)C(=O)NC2CCCCC2)CC(C)O1 (stereo not drawn)	-	1.44e-08M	2.93e-07M	-	-	-
CCCCN(CCCC)c1nc2ccccc2nc1C(C#N)C(=O)NCCCOC (stereo not drawn)	-	?	5.73e-08M	-	-	-
Cc1sc2nc(CSc3nc4ccccc4c(=O)n3CCCN3CCOCC3)[nH]c(=O)c2c1C	-	?	3.41e-08M	-	-	-
CCN(CC)c1ccc2c(Cl)c(Br)c(=O)oc2c1	-	-	?	-	-	-
CCOC(=O)c1c(C)oc2ccc(O)c(CN(C)C)c12	-	-	?	-	-	-
Cc1cccc(-n2c(O)c(C=Nc3c(C)n(C)n(-c4ccccc4)c3=O)c3ccccc3c2=O)n1	-	?	5.7e-08M	-	-	-
NC1=CC(=O)c2cccc3cccc1c23	-	?	3.56e-08M	-	-	-
O=C(O)c1cc(O)c2c(c1)C(=O)c1cccc(O)c1C2=O	-	?	8.63e-08M	-	-	-
C=C(CO)[C@H]1Cc2c(ccc3c2O[C@H]2COc4cc(OC)c(OC)cc4[C@@H]2C3=O)O1	-	-	-	-	-	-
C[C@@H]1C[C@@]2(C)Oc3ccccc3[C@H]3OC[C@]1(COC(=O)Nc1ccccc1)[C@@H](C)[C@@H]32	-	-	-	?	-	-
Cc1cc(C)n(C(=O)COc2c(C)cccc2C)n1	-	-	?	-	-	-
C=C[C@@H]1CN2CC[C@@H]1C[C@H]2[C@H](O)c1ccnc2ccc(OC)cc12	-	-	-	-	-	-
NC(=O)c1cc2ccc(O)cc2oc1=Nc1ccccc1	-	-	?	-	-	-
CC(=O)c1sc2nc(-c3cccs3)cc(C(F)(F)F)c2c1N	-	?	7.16e-08M	-	-	-
Cc1ccc2c(c1)c(C)c(C)n2CC(O)CN1CCOCC1 (stereo not drawn)	-	-	1.4e-08M	6.4e-08M	?	1.2e-08M
Cc1nn2cnc3sc4c(c3c2nc1=O)CCCC4	-	-	1.01e-08M	-	-	-
C=CCn1c(=O)/c(=C/c2ccc(C)o2)s/c1=C(/C#N)C(=O)c1ccccc1	-	?	9.85e-08M	-	-	-
COc1ccc(CNC(=O)c2cc3c(=O)n4ccccc4nc3n(Cc3ccco3)c2=N)cc1	-	-	1.9e-08M	-	-	-
CN1CCc2c(sc3c2C(=O)NC(/C=C/c2ccco2)N3)C1 (stereo not drawn)	-	-	1.3e-08M	-	-	-
Nc1ccn([C@H]2CC[C@H](CO)O2)c(=O)n1	-	-	?	-	-	-
CC(C)COc1nc2ccccc2nc1C(C#N)C(=O)NC1CCCCC1 (stereo not drawn)	-	?	7.32e-08M	-	-	-
C=CCOC(=O)C(C#N)c1nc2ccccc2nc1N1CCN(Cc2ccc3c(c2)OCO3)CC1 (stereo not drawn)	-	-	1.16e-08M	-	-	-
Cc1cc(C(F)(F)F)c2c(N)c(C(=O)Nc3cc(C)on3)sc2n1	-	-	1.2e-08M	-	-	-
CCOC(=O)c1cc2c(=O)n3ccccc3nc2n(Cc2ccccc2)c1=N	-	?	1.6e-07M	-	-	-
SMILES	A647 autofl	A488 fluor	Fluorescein autfl	Texas Red fluor	Resorufin autofl	Rhodamine fluor
CCOC(=O)C1=C(CSc2nc3c(cc2C#N)CN(C)CC3)OC(N)=C(C#N)C1c1ccccc1 (stereo not drawn)	-	-	3.37e-08M	-	-	-
CCOC(=O)C1=C(C)OC(N)=C(C#N)C1c1cc(OC)c2c(c1)OCO2 (stereo not drawn)	-	-	?	-	-	-
C=CCN1CCc2c(cc(O)c(O)c2Cl)[C@H](c2ccccc2)C1	-	-	-	-	-	-
Cc1cc(N2CCOCC2)n2nc(-c3cccc(F)c3)cc2n1	-	-	1.1e-08M	-	-	-
CNC(=O)c1cc2ccc(OC)cc2oc1=O	-	-	1.7e-08M	-	-	-
CCOC(=O)Nc1cc(C)ccc1OC	-	-	-	?	-	-
O=C(Cn1cc(C(=O)COc2ccccc2)c2ccccc21)NCc1ccco1	-	-	1.49e-08M	-	-	-
